Assay results as given in PubChem BioAssay (NCATS).
Values joined by “and” are separate entries in the source; they are usually repeats but may differ in a detail not shown here. Equal entries are not always repeated. Inconclusive results are not listed. Active and inactive are the calls of the source. Unless noted, the call rests on the fitted dose curve; in most records, active means well fitted curve in the direction sought with a large enough effect; inconclusive means small, poorly fitted or top-dose-only effect, or another doubt; inactive means no such curve, though single readings can be large; an effect the other way counts as inactive or inconclusive.

Key:
[1] = MultiTox-Fluor Cytotoxicity Assay - LYMP1-001 - Dead Cells (AID 946); settings: LYMP1-001 lymphoblastoid cells, dead-cell protease fluorescence; series mostly up to 92.2 µM;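 further: cells exposed to compound for 16 h; 0% = DMSO and 100% = tetraoctylammonium bromide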
Method in brief: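 LYMP1-001 lymphoblastoid cells (2500/well) treated 16 h at 37 C. Dead-cell protease cleavage of bis-AAF-R110 read at Ex/Em 485/520. Normalized to DMSO and 15 uM tetraoctylammonium bromide; AC50 from Hill fits.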

[2] = MultiTox-Fluor Cytotoxicity Assay - LYMP1-001 - Live Cells (AID 947); settings: LYMP1-001 lymphoblastoid cells, live-cell protease fluorescence viability; series mostly up to 92.2 µM;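 further: 0% = DMSO only and full inhibition = tetraoctylammonium bromide control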
[3] = Cell Viability - LYMP1-002 - Assay at 16 hr (AID 948); settings: LYMP1-002 lymphoblastoid cell viability; series mostly up to 92.2 µM;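 further: 0% = DMSO alone and full effect = 92 µM tetraoctylammonium bromide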
Method in brief: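 Seed 2500 LYMP1-002 cells per well in complete medium and hold 5 hr at 37 C. Add compound across a concentration series and incubate 16 hr at 37 C. Add CellTiter-Glo, wait 30 min at room temperature, read luminescence.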

[4] = MultiTox-Fluor Cytotoxicity Assay - LYMP1-002 - Live Cells (AID 955); settings: LYMP1-002 lymphoblastoid live-cell protease fluorescence viability; series mostly up to 46.1 µM;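 further: cells exposed to compound for 16 hours; on the % scale 0 is the no-effect control and ±100 the full control effect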
Method in brief: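 Human lymphoblastoid LYMP1-002 cells, 2500/well, treated 16 h at 37 C in complete medium. Live-cell protease activity via GF-AFC fluorescence (Ex/Em 405/510) after 60 min reagent incubation; AC50 from Hill fits.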

[5] = MultiTox-Fluor Cytotoxicity Assay - LYMP1-003 - Live Cells (AID 962); settings: LYMP1-003 lymphoblastoid cells, MultiTox-Fluor live-cell protease fluorescence; series mostly up to 92.2 µM;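 further: cells exposed to compound for 16 hours at 37 °C; 0% = DMSO only and full loss = 92 µM tetraoctylammonium bromide; cytotoxic hits lower the live-cell protease signal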
Method in brief: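 LYMP1-003 lymphoblastoid cells, 2500/well in complete medium, treated 16 h at 37 C; live-cell protease cleavage of GF-AFC read by fluorescence (Ex/Em 405/510) after 60 min reagent; AC50 from Hill fits of concentration-response.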

[6] = Cell Viability - LYMP1-003 - Assay at 24 hr (AID 963); settings: LYMP1-003 lymphoblastoid cell viability; series mostly up to 92.2 µM;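 further: plate controls were DMSO only for no effect and tetraoctylammonium bromide positive control for full effect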
Method in brief: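 Human lymphoblastoid LYMP1-003 cells, 2500/well, treated 24 h at 37 C in complete medium. Viability read as intracellular ATP by CellTiter-Glo luminescence after 30 min at room temperature; AC50 from Hill-equation fits of qHTS concentration-response.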

[7] = Cell Viability - LYMP1-003 - Assay at 40 hr (AID 964); settings: LYMP1-003 lymphoblastoid viability; series mostly up to 92.2 µM; further: nearly all actives have a fitted effect of over 60% in size; further: potency means the concentration at half of the fitted maximal effect
Method in brief: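 LYMP1-003 human lymphoblastoid cells, 2500/well, preincubated 5 h at 37 C, then treated with compound for 40 h at 37 C. Intracellular ATP read by CellTiter-Glo luminescence after 30 min at room temperature; AC50 from Hill-equation fits.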

[8] = Cell Viability - LYMP2-003 (AID 965); settings: LYMP2-003 lymphoblastoid cell viability; series mostly up to 92.2 µM;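 further: cells exposed to compounds for 24 h before reading; 0% = DMSO only and full effect = 92 µM tetraoctylammonium bromide; nearly all actives have a fitted effect of over 50% in size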
Method in brief: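 Seed 2500 lymphoblastoid cells/well; incubate 5 hr, 37 C; add compounds; incubate 24 hr, 37 C; add CellTiter-Glo, 30 min RT; read luminescence. AC50 from Hill fit.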

[9] = Cell Viability - LYMP2-004 (AID 966); settings: LYMP2-004 lymphoblastoid cell viability, qHTS; series mostly up to 92.2 µM;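 further: plate controls were DMSO only for no effect and tetraoctylammonium bromide control for full effect; nearly all actives have a fitted effect of over 65% in size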
Method in brief: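 Lymphoblastoid LYMP2-004 cells, 2500 per well, were preincubated for 5 hr and then treated with compound for 24 h at 37 C in complete medium. Viability was read as cellular ATP by CellTiter-Glo luminescence, and AC50 values were taken from Hill fits to concentration-response data.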

[10] = Cell Viability - LYMP2-005 (AID 967); settings: LYMP2-005 lymphoblastoid cell viability; series mostly up to 92.2 µM;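 further: plate controls were DMSO only for no effect and 92 µM tetraoctylammonium bromide control for full effect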
Method in brief: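 Acute cytotoxicity is scored as a concentration-dependent drop in intracellular ATP in human lymphoblastoid LYMP2-005 cells after 24 h compound treatment. ATP is quantified by luciferase luminescence, and AC50 is derived by Hill-equation modelling.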

[11] = Cell Viability - LYMP2-009 (AID 968); settings: LYMP2-009 lymphoblastoid cell viability; series mostly up to 92.2 µM;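 further: 0% = DMSO alone and the full-kill end = tetraoctylammonium bromide at 92 µM; nearly all actives have a fitted effect of over 55% in size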
[12] = Cell Viability - LYMP2-011 (AID 969); settings: LYMP2-011 lymphoblastoid cells viability; series mostly up to 92.2 µM;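 further: 0% = DMSO only and full inhibition = 92 µM tetraoctylammonium bromide; nearly all actives have a fitted effect of over 60% in size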
Method in brief: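 2500 cells/well in complete medium, compound-treated 24 h at 37 C. Viability read as intracellular ATP by CellTiter-Glo luminescence after 30 min at room temperature. AC50 from Hill fits of qHTS concentration-response data.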

[13] = Cell Viability - LYMP2-013 (AID 970); settings: LYMP2-013 lymphoblastoid cells viability; series mostly up to 92.2 µM;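 further: 0% = DMSO only and full inhibition = tetraoctylammonium bromide control; nearly all actives have a fitted effect of over 55% in size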
Method in brief: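 Human lymphoblastoid LYMP2-013 cells, 2500/well, treated 24 h at 37 C in complete medium; viability as intracellular ATP by CellTiter-Glo luminescence after 30 min. AC50 from Hill fits of qHTS concentration-response.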

[14] = Cell Viability - LYMP2-015 (AID 971); settings: LYMP2-015 lymphoblastoid cell viability; series mostly up to 92.2 µM;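 further: 0% = DMSO only and full effect = 92 µM tetraoctylammonium bromide; nearly all actives have a fitted effect of over 55% in size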
Method in brief: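 LYMP2-015 human lymphoblastoid cells (2500/well) in complete medium, compound-treated 24 h at 37 C; viability read as cellular ATP by CellTiter-Glo luminescence after 30 min at room temperature. AC50 from Hill-equation fits of qHTS concentration-response data.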

[15] = Cell Viability - LYMP2-017 (AID 972); settings: LYMP2-017 lymphoblastoid cell viability; series mostly up to 92.2 µM; further: on the % scale 0 is the no-effect control and ±100 the full control effect; nearly all actives have a fitted effect of over 55% in size
Method in brief: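 LYMP2-017 human lymphoblastoid cells (2500/well) settled 5 hr at 37 C, then exposed to compound 24 hr at 37 C in complete medium. Viability taken as intracellular ATP by CellTiter-Glo luminescence after 30 min at RT; AC50 from Hill fits.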

[16] = Cell Viability - LYMP2-021 (AID 974); settings: LYMP2-021 lymphoblastoid cells viability; series mostly up to 92.2 µM
Method in brief: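 Human lymphoblastoid LYMP2-021 cells, 2500/well in complete medium, treated 24 hours at 37 C. Intracellular ATP by CellTiter-Glo luminescence (30 min, RT); AC50 from Hill fits of concentration-response.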

[17] = Cell Viability - LYMP2-023 (AID 975); settings: LYMP2-023 lymphoblastoid cell viability; series mostly up to 92.2 µM
Method in brief: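 LYMP2-023 human lymphoblastoid cells, 2500/well, preincubated 5 hr at 37 C, then compound-treated 24 hr at 37 C in complete medium. CellTiter-Glo luminescence (ATP) after 30 min at room temperature; AC50 from Hill-equation fits; tetraoctylammonium bromide positive control.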

[18] = qHTS assay for small molecule antagonists of the retinoid-related orphan receptor gamma (ROR-gamma) signaling pathway - cell viability counter screen (AID 720652; active means well fitted curve in the direction sought with a large enough effect in the repeat runs; an effect the other way counts as inactive or inconclusive;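 further: CHO reporter cells with doxycycline-induced ROR-gamma expression; compound exposure lasted 16 hr before ATP read; on the % scale 0 is the no-effect control and ±100 the full control effect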); settings: RORgamma reporter cell line viability counter screen; series mostly up to 92.2 µM
Method in brief: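 CHO cells carrying TET-inducible ROR and RORE-luciferase reporter, plated 5 hr, then dosed with compound plus doxycycline. After 16 hr at 37 C, viability read as intracellular ATP by CellTiter-Glo luminescence.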

[19] = qHTS assay for cell viability of HEK293 cells (AID 743288); settings: ATP luminescence (CellTiter-Glo), 18 h; max response: active compounds read low; further: on the % scale 0 is the no-effect control and ±100 the full control effect; nearly all actives have a fitted effect of over 50% in size
Method in brief: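 HEK293 parental, 2,000 cells/well; ≥5 h pre-incubation 37 C; pintool compound addition; 18 h, 37 C; CellTiter-Glo 30 min RT; luminescence read.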

[20] = qHTS assay for cell viability of the p53RE-bla HCT-116 cell line (AID 743292); settings: p53RE-bla HCT-116 viability, ATP luminescence, 16 h; series mostly up to 95 µM
Method in brief: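 After plating at 4,000 cells per well and a 5 h rest at 37 C, HCT-116 cells carrying p53RE-bla received test chemicals in DMSO. Sixteen hours later at 37 C, CellTiter-Glo was added and luminescence recorded following 30 min at room temperature.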

CC(C)COC(=O)c1ccccc1C(=O)OCC(C)C
inactive: Potency [1] | outcome [2] | outcome [3] | outcome [4] | outcome [5] | outcome [6] | Potency [7] | outcome [8] | outcome [9] | outcome [10] | outcome [11] | outcome [12] | outcome [13] | outcome [14] | outcome [15] | outcome [16] | outcome [17] | outcome [18] | max response [19] 0.653% | outcome [20]

Oc1ccccc1O
active: Potency [7] 7.94 µM

Oc1ccccc1Cl
inactive: Potency [1] | outcome [2] | outcome [3] | outcome [4] | outcome [5] | outcome [6] | Potency [7] | outcome [8] | outcome [9] | outcome [10] | outcome [11] | outcome [12] | outcome [13] | outcome [14] | outcome [15] | outcome [16] | outcome [17] | outcome [18] | max response [19] -13.2% | outcome [20]

COC1=CC(=O)OC(CCc2ccc3c(c2)OCO3)C1 (stereo not given)
inactive: Potency [1] | outcome [2] | outcome [3] | outcome [4] | outcome [5] | outcome [6] | outcome [8] | outcome [9] | outcome [10] | outcome [11] | outcome [12] | outcome [13] | outcome [14] | outcome [15] | outcome [16] | outcome [17] | outcome [18] | max response [19] -5.17% | outcome [20]

CCOC(=O)c1ccccc1N
inactive: Potency [1] | outcome [2] | outcome [3] | outcome [4] | outcome [5] | outcome [6] | Potency [7] | outcome [8] | outcome [9] | outcome [10] | outcome [11] | outcome [12] | outcome [13] | outcome [14] | outcome [15] | outcome [16] | outcome [17] | outcome [18] | max response [19] -8.89% | outcome [20]

c1ccc(Nc2ccc3ccccc3c2)cc1
inactive: Potency [1] | outcome [2] | outcome [3] | outcome [4] | outcome [5] | outcome [6] | Potency [7] | outcome [8] | outcome [9] | outcome [10] | outcome [11] | outcome [12] | outcome [13] | outcome [14] | outcome [15] | outcome [16] | outcome [17] | outcome [18] | max response [19] -12% and -13.2% | outcome [20]

CC(=O)/C=C/c1ccccc1
inactive: Potency [1] | outcome [2] | outcome [3] | outcome [4] | outcome [5] | outcome [6] | Potency [7] | outcome [8] | outcome [9] | outcome [10] | outcome [11] | outcome [12] | outcome [13] | outcome [14] | outcome [15] | outcome [16] | outcome [17] | outcome [18] | max response [19] -4.92% | outcome [20]

c1ccc2c(c1)-c1cccc3cccc-2c13
inactive: Potency [1] | outcome [2] | outcome [3] | outcome [4] | outcome [5] | outcome [6] | Potency [7] | outcome [8] | outcome [9] | outcome [10] | outcome [11] | outcome [12] | outcome [13] | outcome [14] | outcome [15] | outcome [16] | outcome [17] | outcome [18] | max response [19] -24.1% and 3.9% | outcome [20]
